# Unmarked numbers belong to inactive results. Active and inactive are the calls of the source. The call rests on the fitted dose curve; in most records, active means well fitted curve in the direction sought with a large enough effect in the repeat runs; inconclusive means weak or mixed curves; inactive means flat fitted curve, though single readings scatter.
# Experiment: qHTS assay to test for compound auto fluorescence at 590 nm (red) in HEK293 cells (AID 720679)
# Conditions: red autofluorescence 540/590 nm; series mostly up to 46 µM; fluorescence, % of fluorescent control: at the top concentration
# In short: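 Each well held 2,000 HEK293 cells in medium containing 10% dialyzed FBS. Following 4-5 hr attachment at 37C, 23 nL test compound or DMSO was added; plates sat overnight, and red fluorescence (540/590nm) was recorded.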
# On the % scale 0 is the no-effect control and ±100 the full control effect.
Structure (SMILES),"fluorescence, % of fluorescent control",Potency
OC1OC[C@@H](O)[C@H](O)[C@@H]1O (some centres not stated),0.0082%,–
CCN(CC)c1ccc(C(=C2C=CC(=[N+](CC)CC)C=C2)c2ccccc2)cc1,0.137%,–
CC(CCc1ccc(O)cc1)NCC(O)c1ccc(O)cc1 (configuration not stated),-0.146%,–
CC(=O)Nc1c(I)c(C(=O)O)c(I)c(N(C)C(C)=O)c1I,0.412%,–
C[C@]12C=CC(=O)N[C@@H]1CC[C@@H]1[C@@H]2CC[C@]2(C)[C@@H](C(=O)Nc3cc(C(F)(F)F)ccc3C(F)(F)F)CC[C@@H]12,0.234%,–
CCC(Oc1ccccc1)C(=O)N[C@@H]1C(=O)N2[C@@H]1SC(C)(C)[C@@H]2C(=O)O (some centres not stated),0.0451%,–
COc1c(O[C@@H]2O[C@H](CO)[C@@H](O)[C@H](O)[C@H]2O)cc2c(c1OC)-c1ccc(SC)c(=O)cc1[C@@H](NC(C)=O)CC2,-0.344% [at 18.6 µM],–
CC[C@@H]1/C=C(\C)C[C@H](C)C[C@H](OC)[C@H]2O[C@@](O)(C(=O)C(=O)N3CCCC[C@H]3C(=O)O[C@H](/C(C)=C/[C@@H]3CC[C@@H](Cl)[C@H](OC)C3)[C@H](C)[C@@H](O)CC1=O)[C@H](C)C[C@@H]2OC,-0.0053%,–
C[C@H](O)[C@H](O)[C@H]1CNc2nc(N)[nH]c(=O)c2N1,0.101%,–
COc1ccc(C[C@H](N)C(=O)N[C@H]2[C@@H](O)[C@H](n3cnc4c(N(C)C)ncnc43)O[C@@H]2CO)cc1,-0.0147%,–
O=C(NNCNNC(=O)c1ccncc1)c1ccncc1,0.0403%,–
CC(O)[C@H]1CC[C@H]2[C@@H]3CC[C@@H]4C[C@@H](O)CC[C@]4(C)[C@H]3CC[C@]12C (some centres not stated),-0.327%,–
CCCCc1cc2c(=O)c(C(=O)OC)c[nH]c2cc1OCc1ccccc1,-0.367%,–
C=C[C@]1(C)C[C@@H](OC(=O)CSCCN(CC)CC)[C@]2(C)[C@H](C)CC[C@]3(CCC(=O)[C@H]32)[C@@H](C)[C@@H]1O,0.0183%,–
CCCCCCCCCCCCCCCCCC(=O)OCC(C)O (configuration not stated),0.082%,–
CCCCC[C@H](O)/C=C/[C@@H]1[C@H]2C/C(=C/CCCC(=O)O)O[C@H]2C[C@H]1O,0.0752%,–
CCOC(=O)[C@@H](N)CS,0.201%,–
CC1(C)S[C@@H]2[C@H](NC(=O)C(N)c3ccccc3)C(=O)N2[C@H]1C(=O)OC1OC(=O)c2ccccc21 (some centres not stated),-0.233% [at 18.6 µM],–
CN1CCc2c(c3ccccc3n2Cc2ccccc2)C1,-0.249% [at 18.6 µM],–
CN(C)CCOc1ccccc1Cc1ccccc1 (tested in a mixture with another compound),-0.0062%,–
CCOC(=O)c1c[nH]c2cc(OCC(C)C)c(OCC(C)C)cc2c1=O,0.57%,–
CN(CCO)CC(O)Cn1cnc2c1c(=O)n(C)c(=O)n2C (configuration not stated) (tested in a mixture with another compound),0.112%,–
FCOC(C(F)(F)F)C(F)(F)F,-0.148%,–
CCN(CC)CCOc1ccc2nc(N(C)C)sc2c1,0.0411%,–
COc1cc(-c2ccc(-[n+]3nc(-c4ccccc4)nn3-c3ccc([N+](=O)[O-])cc3)c(OC)c2)ccc1-[n+]1nc(-c2ccccc2)nn1-c1ccc([N+](=O)[O-])cc1,-0.15%,–
COC(=O)[C@H]1[C@H]2C[C@@H]3c4[nH]c5ccccc5c4CCN3C[C@H]2C[C@@H](OC(=O)c2cc(OC)c(OC)c(OC)c2)[C@@H]1OC,–,inactive

# Experiment: qHTS assay to test for compound auto fluorescence at 535 nm (green) in HEK293 cells (AID 720680)
# Conditions: green autofluorescence 485/535 nm; series mostly up to 46 µM; fluorescence, % of fluorescein: at the top concentration
row,Structure (SMILES),"fluorescence, % of fluorescein"
1,CCCCCC(O)/C=C/C=O (configuration not stated),-0.185%
2,O=C(Cn1c(=O)sc2ccc(Cl)cc21)N1CCN(CCO)CC1,0.0053%
3,COc1ccc2c(c1)OC(C)(C)C(c1ccccc1)C2c1ccc(OCCN2CCCC2)cc1 (configuration not stated),-0.04%
4,CCCCCCOc1ccc(C(=N)N(CCCC)CCCC)c2ccccc12,-0.0018%
5,C[C@H](N)C(=O)N[C@@H](C)P(=O)(O)O,0.0173%
6,OC[C@H]1OC([S-])[C@H](O)[C@@H](O)[C@@H]1O.[Au+] (some centres not stated),-0.108%

# — PubChem BioAssay (Tox21)
